Source: PubChem BioAssay
Activity calls are given as the source filed them.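 The calls were made as follows, unless noted: active = fluorescence slope after compound addition differing from the mean of all screened samples at 99.7% confidence, in either direction; inactive = the rest.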

Tests used:
[1] = inhibitors of TNFa-induced NFkB p65 translocation, primary screen, imaging, HUVEC, MLSMR starter and 10KST1 sets (AID 438;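 active = inhibition above 20% together with a positive visual image hit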;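 also: compound added about 3h40 before a 20 min TNFalpha stimulation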;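 as to inhibition: signal is the nuclear over cytoplasmic p65 intensity ratio per well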); conditions: HUVEC TNFa-induced p65 nuclear translocation; cell count: measured here: nuclei count (cytotoxicity indicator), at 2.08 µM; inhibition: at 2 µM, stronger effect = higher value, 0% TNFa-plus-vehicle, 100% no-TNFa wells
[2] = inhibitors of mutant huntingtin aggregation, primary screen, imaging, exon1htt(103Q)mCFP cells, high-content imaging (AID 483;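 active = visual image review flags a hit and inhibition of aggregation exceeds 20%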;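 also: compound exposure lasted 3 days before fixation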;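 as to nuclei count: percent of the per-plate median nuclei count of sample wells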); conditions: exon1htt(103Q)mCFP cell line, aggregate imaging, at 2 µM; inhibition of aggregation: stronger effect = higher value; nuclei count: measured here: cell count, toxicity
[3] = inhibitors of E-selectin induction by TNFa, primary screen, imaging, HUVEC, immunofluorescence, MLSMR starter and 10KST1 sets (AID 487;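 active = visually confirmed hit in the image check and inhibition above 20%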;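 as to inhibition: signal is fraction of cell area covered by stained E-selectin grains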;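 as to nuclei count: 100% = median nuclei count of all wells on the same plate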); conditions: HUVEC TNFalpha-induced E-selectin immunofluorescence imaging, at 2 µM; inhibition: stronger effect = higher value; nuclei count: measured here: cell number, toxicity
[4] = target: Voltage-gated potassium channel subunit beta-2 (Rattus norvegicus) (UniProt P62483); assay: KvBeta enzyme negative modulators, primary screen, biochemical, NADPH fluorescence (AID 622;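 active = fluorescence slope higher than the sample average by over 3 SD, cut at about -0.22 in these data, passing the limit was not always enough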;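 also: slope of raw intensity against log time taken from 70 to 1610 s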); conditions: recombinant KvBeta, 4-cyanobenzaldehyde reduction, at 10 µM, stronger effect = higher value
[5] = target: Voltage-gated potassium channel subunit beta-2 (Rattus norvegicus) (UniProt P62483); assay: KvBeta positive modulators, primary screen, biochemical, NADPH fluorescence (AID 623;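 active = NADPH fluorescence slope more negative than the mean of all samples by about 3 SD, 99.7% confidence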;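 also: fluorescence intensity change per second fitted from 20 to 320 s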); conditions: Recombinant KvBeta, NADPH fluorescence decrease slope, 10 min; at 10 µM; stronger effect = lower value
[6] = target: Alpha-2C adrenergic receptor (Homo sapiens) (UniProt P18825); assay: modulators of alpha2C/GIRK thallium flux, primary screen, cell-based, HEK293 alpha2C/GIRK1/2 (AID 624); conditions: thallium flux BTC fluorescence, at 10 µM, actives lie on both sides;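 also: slope of fluorescence ratio to pre-addition baseline per second over 15 to 24 s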
[7] = inhibitors of Sendai virus-induced IRF3 signaling, primary screen, TLR/RLR signaling modifier project, cell-based, Sendai virus stimulus, luciferase, 10K MLSCN set (AID 602276;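 active = inhibition at or above 50% at 10 µM; inactive = inhibition below 50%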;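 also: firefly luciferase from ISG56 promoter only with Renilla not read in this screen; 0% = Sendai virus plus DMSO and 100% = medium plus DMSO without virus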); conditions: HEK293 RL24 IRF3 luciferase reporter, at 10 µM, stronger effect = higher value
[8] = inhibitors of poly I:C-induced TLR3 signaling, primary screen, cell-based, poly I:C stimulus, luciferase, 10K MLSCN set (AID 602277;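 active = inhibition of the reporter signal at or above 50%; inactive = inhibition below 50%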); conditions: HEK293-TLR3 RL24 IRF3 luciferase reporter, at 10 µM, stronger effect = higher value

Chain of Alpha-2C adrenergic receptor (Homo sapiens) (P18825 whole entry, looked up): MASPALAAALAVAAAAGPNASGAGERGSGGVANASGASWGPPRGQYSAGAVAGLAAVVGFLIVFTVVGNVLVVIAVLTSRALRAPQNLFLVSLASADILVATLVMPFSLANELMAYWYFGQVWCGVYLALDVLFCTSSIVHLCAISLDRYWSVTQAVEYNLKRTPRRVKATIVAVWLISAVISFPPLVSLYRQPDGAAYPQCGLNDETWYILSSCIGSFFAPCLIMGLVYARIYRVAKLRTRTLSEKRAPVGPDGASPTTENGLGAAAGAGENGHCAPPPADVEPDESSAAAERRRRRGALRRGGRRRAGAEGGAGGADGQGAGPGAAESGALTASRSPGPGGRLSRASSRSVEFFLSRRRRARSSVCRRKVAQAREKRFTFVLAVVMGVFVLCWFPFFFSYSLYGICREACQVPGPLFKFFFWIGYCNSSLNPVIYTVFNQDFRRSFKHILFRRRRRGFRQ
Chain of Voltage-gated potassium channel subunit beta-2 (Rattus norvegicus) (P62483 whole entry, looked up): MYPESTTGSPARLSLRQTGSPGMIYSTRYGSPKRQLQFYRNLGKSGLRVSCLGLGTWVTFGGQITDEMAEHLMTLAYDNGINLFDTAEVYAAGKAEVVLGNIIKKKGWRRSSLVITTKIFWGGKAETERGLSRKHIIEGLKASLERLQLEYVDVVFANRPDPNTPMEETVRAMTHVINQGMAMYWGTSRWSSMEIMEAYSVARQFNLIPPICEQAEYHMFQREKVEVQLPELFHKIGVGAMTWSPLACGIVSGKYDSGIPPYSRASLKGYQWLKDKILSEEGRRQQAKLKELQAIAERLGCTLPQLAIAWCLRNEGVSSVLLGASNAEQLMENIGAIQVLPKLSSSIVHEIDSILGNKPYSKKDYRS

SMILES	cell count [1]	inhibition [1]	inhibition of aggregation [2]	nuclei count [2]	inhibition [3]	nuclei count [3]	fluorescence slope [4]	NADPH fluorescence slope [5]	slope [6]	inhibition [7]	inhibition [8]
Cc1c(N(C)C)nc2ccccc2c1N	575	-3.8% (inactive)	-19.4% (inactive)	99.7%	42.5% (inactive)	81.2%	-0.361 (inactive)	-1.5e-05 (inactive)	0.00599 (inactive)	13.7% (inactive)	20.7% (inactive)
OC1C=CSc2nc3ccccc3n21 (configuration not stated)	398	4.9% (inactive)	-12.9% (inactive)	102%	-50.3% (inactive)	113%	-0.467 (inactive)	-3.8e-05 (inactive)	0.00527 (inactive)	4.8% (inactive)	17.8% (inactive)
CC(=O)c1cccc(NC(=O)N2CCCc3ccccc32)c1	334	2% (inactive)	-9.8% (inactive)	95.3%	-43.9% (inactive)	120%	-0.622 (inactive)	3.7e-06 (inactive)	0.00357 (inactive)	9.66% (inactive)	-1.85% (inactive)
O=C(c1ccccc1)N1CCN(Cc2ccccc2Br)CC1	234	-2.5% (inactive)	23.9% (inactive)	77.4%	-25.8% (inactive)	96.1%	-0.428 (inactive)	-4.5e-05 (inactive)	0.00425 (inactive)	9.36% (inactive)	4.59% (inactive)
COc1ccccc1CNC(=O)C1CCCN(S(=O)(=O)c2cccc3cccnc23)C1 (configuration not stated)	783	-5.1% (inactive)	-33.4% (inactive)	102%	-38.9% (inactive)	108%	-0.592 (inactive)	-5.8e-05 (inactive)	0.00706 (inactive)	3.46% (inactive)	26.9% (inactive)
CC1=C(C(=O)OCc2ccccc2)C(c2ccc(C)o2)C2=C(CCCC2=O)N1 (configuration not stated)	745	1.9% (inactive)	14.6% (inactive)	101%	29.9% (inactive)	97%	-0.466 (inactive)	-3.8e-05 (inactive)	0.00603 (inactive)	2.43% (inactive)	15.6% (inactive)
CCOC(=O)c1ccc(N=c2sc(C(=O)OC)cc(=O)n2Cc2ccco2)cc1	514	-8% (inactive)	-5.9% (inactive)	107%	0.2% (inactive)	112%	-0.608 (inactive)	-4.8e-05 (inactive)	0.00678 (inactive)	-17.5% (inactive)	77.4% (active)
